Consider one sequence from paper PMC7862700, “An all-to-all approach to the identification of sequence-specific readers for epigenetic DNA modifications on cytosine”.

Common to all, as to experiment: DAPPL (digital affinity profiling via proximity ligation, sequencing); 10 mM Tris-HCl pH 7.5, 50 mM NaCl, 1 mM DTT, 4% glycerol, room temperature, 30 min; GST-TFs on glutathione beads, 16-mer random dsDNA library, 0.1% formaldehyde crosslink after washing; high values mean tight binding
What all share (settings): protein: recombinant; tags: N-terminal GST; dsDNA, one strand shown

The target in one experiment is T1, ELF3 (Homo sapiens, UniProt P78545 1-371).
T1 sequence: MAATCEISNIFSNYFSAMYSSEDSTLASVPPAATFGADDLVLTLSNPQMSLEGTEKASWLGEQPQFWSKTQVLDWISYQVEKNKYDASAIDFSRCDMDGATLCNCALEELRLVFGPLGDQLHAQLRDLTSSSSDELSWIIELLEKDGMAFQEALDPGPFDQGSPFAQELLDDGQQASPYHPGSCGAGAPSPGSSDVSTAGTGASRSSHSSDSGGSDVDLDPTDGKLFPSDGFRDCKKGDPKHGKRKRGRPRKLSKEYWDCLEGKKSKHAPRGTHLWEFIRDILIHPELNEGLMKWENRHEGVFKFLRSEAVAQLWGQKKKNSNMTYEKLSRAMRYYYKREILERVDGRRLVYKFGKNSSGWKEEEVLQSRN
In outline:
(§1)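 A tag-only sample was pooled with DNA-barcoded human transcription factors that had been expressed in yeast as GST fusions and captured on glutathione beads. The pools were incubated for 30 min at room temperature with 200 nmole of a random double-stranded 16-mer DNA library in Tris/NaCl/DTT/glycerol buffer, then washed, crosslinked with 0.1% formaldehyde, proximity-ligated (BsaI/T4 ligase, 1 h, 37 °C), PCR-amplified and sequenced on an Illumina NextSeq500. Binding signal is each hexamer's read frequency for a factor divided by its frequency for the tag-only sample.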

Another experiment concerns the target CRX (Homo sapiens, UniProt O43186 1-299). The method in brief:
as §1

Another experiment addresses ETV1 (Homo sapiens, UniProt P50549 1-477). The method in brief:
as §1

The next experiment concerns the target T2, ERF (Homo sapiens, UniProt P50548 1-548).
T2 sequence: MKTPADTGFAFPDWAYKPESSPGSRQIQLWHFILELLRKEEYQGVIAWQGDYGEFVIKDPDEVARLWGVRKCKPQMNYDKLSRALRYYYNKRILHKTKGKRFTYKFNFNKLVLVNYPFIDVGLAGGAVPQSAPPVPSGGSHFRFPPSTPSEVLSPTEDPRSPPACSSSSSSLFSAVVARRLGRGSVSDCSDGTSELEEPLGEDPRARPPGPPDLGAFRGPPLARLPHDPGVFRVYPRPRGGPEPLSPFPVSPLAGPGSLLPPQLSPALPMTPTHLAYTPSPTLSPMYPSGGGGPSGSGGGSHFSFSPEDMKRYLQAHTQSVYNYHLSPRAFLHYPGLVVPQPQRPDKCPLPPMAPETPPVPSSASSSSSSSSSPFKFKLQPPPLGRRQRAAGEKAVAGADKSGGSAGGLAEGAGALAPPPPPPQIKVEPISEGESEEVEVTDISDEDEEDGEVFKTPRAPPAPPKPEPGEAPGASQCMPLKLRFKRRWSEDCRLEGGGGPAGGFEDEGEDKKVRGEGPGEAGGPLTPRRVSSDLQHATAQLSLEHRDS
In outline: as §1

The next experiment concerns the target T3, ETV3L (Homo sapiens, UniProt Q6ZN32 1-361).
T3 sequence: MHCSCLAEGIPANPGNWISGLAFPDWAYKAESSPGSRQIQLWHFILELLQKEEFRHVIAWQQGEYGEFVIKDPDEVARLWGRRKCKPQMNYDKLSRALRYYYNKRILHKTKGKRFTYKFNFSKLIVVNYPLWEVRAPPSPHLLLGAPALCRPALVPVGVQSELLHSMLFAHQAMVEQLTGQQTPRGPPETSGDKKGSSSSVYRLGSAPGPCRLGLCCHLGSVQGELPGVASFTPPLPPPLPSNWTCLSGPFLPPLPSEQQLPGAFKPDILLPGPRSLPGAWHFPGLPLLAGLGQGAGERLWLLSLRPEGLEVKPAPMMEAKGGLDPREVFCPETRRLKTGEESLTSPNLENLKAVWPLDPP
The method in brief:
as §1

The target in the next experiment is T4, SPDEF (Homo sapiens, UniProt O95238 1-335).
T4 sequence: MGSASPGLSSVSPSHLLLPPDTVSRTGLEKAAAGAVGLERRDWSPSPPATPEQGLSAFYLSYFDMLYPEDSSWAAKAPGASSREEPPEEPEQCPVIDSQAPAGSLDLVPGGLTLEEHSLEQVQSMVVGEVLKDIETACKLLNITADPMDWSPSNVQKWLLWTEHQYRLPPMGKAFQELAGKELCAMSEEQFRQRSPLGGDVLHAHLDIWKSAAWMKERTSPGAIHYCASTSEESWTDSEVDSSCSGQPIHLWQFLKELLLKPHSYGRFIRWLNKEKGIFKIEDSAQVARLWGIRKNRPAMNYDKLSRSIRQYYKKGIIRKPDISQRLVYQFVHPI
In outline:
as §1

For another experiment, the target named is T5, ETV7 (Homo sapiens, UniProt Q9Y603 1-341).
T5 sequence: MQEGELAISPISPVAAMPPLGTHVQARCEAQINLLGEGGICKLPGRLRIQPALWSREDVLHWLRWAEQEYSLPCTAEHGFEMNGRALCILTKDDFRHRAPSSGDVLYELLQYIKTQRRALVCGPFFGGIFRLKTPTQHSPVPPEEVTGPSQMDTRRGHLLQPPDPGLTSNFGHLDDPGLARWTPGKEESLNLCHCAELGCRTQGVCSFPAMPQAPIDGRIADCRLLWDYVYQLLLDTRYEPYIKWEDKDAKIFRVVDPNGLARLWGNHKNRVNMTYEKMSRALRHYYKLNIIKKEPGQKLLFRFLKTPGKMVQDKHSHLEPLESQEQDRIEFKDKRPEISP
The method in brief: as §1

In another experiment the target is T6, ELF5 (Homo sapiens, UniProt Q9UKW6-2 1-255).
T6 sequence: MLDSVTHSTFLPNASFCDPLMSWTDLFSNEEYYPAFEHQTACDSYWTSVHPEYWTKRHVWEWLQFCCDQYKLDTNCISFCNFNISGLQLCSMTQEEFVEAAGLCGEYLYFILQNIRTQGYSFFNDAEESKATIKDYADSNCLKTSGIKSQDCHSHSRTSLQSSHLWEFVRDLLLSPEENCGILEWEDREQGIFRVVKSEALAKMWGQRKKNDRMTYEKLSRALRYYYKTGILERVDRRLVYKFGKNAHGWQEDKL
The method in brief:
as §1

A further experiment has as its target T7, ETV3 (Homo sapiens, UniProt P41162-2 1-143).
T7 sequence: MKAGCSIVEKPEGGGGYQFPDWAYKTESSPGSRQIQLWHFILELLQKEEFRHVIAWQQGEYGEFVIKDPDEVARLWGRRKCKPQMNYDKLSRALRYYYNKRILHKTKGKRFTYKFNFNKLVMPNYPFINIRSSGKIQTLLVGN
The method in brief:
as §1

Chain of CRX (O43186 whole entry): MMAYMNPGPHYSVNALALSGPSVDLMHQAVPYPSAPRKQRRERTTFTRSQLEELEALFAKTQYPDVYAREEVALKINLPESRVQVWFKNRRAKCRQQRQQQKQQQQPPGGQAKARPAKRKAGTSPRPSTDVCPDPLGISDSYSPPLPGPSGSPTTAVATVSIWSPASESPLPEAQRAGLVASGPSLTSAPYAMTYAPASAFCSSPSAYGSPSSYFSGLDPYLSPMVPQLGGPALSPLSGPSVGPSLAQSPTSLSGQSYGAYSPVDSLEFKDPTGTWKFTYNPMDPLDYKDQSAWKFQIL
Chain of ETV1 (P50549 whole entry): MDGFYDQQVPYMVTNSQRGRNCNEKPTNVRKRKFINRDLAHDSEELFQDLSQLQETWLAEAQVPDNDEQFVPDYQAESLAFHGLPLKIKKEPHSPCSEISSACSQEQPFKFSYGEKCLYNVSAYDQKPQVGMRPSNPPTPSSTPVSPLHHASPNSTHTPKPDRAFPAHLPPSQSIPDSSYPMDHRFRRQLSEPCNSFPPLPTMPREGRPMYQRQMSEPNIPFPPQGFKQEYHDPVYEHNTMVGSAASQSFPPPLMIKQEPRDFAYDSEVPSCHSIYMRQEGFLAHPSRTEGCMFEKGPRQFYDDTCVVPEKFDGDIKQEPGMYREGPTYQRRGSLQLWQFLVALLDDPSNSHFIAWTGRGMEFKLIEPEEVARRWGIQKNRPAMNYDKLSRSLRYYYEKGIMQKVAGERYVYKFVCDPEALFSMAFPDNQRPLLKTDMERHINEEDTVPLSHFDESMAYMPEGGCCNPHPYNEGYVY

Turning to GCGAAT, the binding signal with ELF3 was 1.12 fold enrichment (6-mer frequency, TF over GST control); in the experiment with CRX, 1.08 fold enrichment (6-mer frequency, TF over GST control); in the experiment with ETV1, 1.04 fold enrichment (6-mer frequency, TF over GST control); in the experiment with ERF, 1.05 fold enrichment (6-mer frequency, TF over GST control); with ETV3L it was 1.06 fold enrichment (6-mer frequency, TF over GST control); with SPDEF it was 1.08 fold enrichment (6-mer frequency, TF over GST control). The binding signal in the experiment with ETV7 is 1.04 fold enrichment (6-mer frequency, TF over GST control); with ELF5, 1.04 fold enrichment (6-mer frequency, TF over GST control); with ETV3 it was 1.07 fold enrichment (6-mer frequency, TF over GST control).
